In PubChem BioAssay AID720530 (The Scripps Research Institute Molecular Screening Center, 2013):
In all, about 1,000 compounds went through this assay and about 260 (26%) were called active. Only a sample is shown. Unmarked numbers belong to inactive results. No stated cut-off is given here; in the data, active means inhibition above about 21%; inactive means the rest.

The compounds below were run against E3 ubiquitin-protein ligase UHRF1 (Homo sapiens) (UniProt Q96T88) (assay: UHRF1 methylated DNA binding inhibitors, counter-screen for MBD2 inhibitor project, biochemical, TR-FRET, human UHRF1 (AID 720530;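 further: UHRF1 SRA domain binding a labeled hemimethylated CpG hairpin DNA; 0% = vehicle only and 100% = reference inhibitor with vehicle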)). Settings: UHRF1 binding to methylated oligonucleotide, at 4.4 µM, stronger effect = higher value.
Sequence of E3 ubiquitin-protein ligase UHRF1 (Homo sapiens) (Q96T88 whole entry, looked up, the tested form may be a part): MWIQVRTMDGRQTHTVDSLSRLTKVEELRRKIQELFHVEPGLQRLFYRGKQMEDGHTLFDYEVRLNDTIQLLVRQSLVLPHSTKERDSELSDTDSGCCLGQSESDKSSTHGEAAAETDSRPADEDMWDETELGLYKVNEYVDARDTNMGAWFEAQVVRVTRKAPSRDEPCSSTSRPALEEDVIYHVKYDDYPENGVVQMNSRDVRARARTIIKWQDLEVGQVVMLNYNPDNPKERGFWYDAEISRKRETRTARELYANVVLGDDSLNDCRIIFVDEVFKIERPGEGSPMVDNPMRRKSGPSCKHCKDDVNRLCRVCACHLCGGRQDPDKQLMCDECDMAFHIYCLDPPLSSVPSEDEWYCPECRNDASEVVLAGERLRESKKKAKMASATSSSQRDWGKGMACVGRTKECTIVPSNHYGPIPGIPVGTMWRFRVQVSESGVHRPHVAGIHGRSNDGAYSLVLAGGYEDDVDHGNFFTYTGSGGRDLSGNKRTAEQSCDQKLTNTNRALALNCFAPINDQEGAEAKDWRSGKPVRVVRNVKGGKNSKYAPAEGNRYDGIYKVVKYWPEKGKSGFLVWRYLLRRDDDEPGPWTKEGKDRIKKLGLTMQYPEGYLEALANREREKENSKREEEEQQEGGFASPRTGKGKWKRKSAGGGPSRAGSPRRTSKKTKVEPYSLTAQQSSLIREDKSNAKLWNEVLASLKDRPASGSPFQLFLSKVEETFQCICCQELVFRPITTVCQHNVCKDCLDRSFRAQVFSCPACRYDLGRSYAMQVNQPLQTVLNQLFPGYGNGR

Q: For `Cc1cc(/C=C2/C(=O)NC(=O)N(Cc3ccco3)C2=O)c(C)n1-c1ccc(C(=O)O)cc1`, which inhibition is on record?
A: 15.7%

Q: With `O=C1NC(=O)N(Cc2ccco2)C(=O)/C1=C\c1ccc(-c2ccc(F)cc2)o1` as the compound, how does the inhibition read?
A: 12.8%

Q: Which inhibition does the source give for `COc1ccc(N2C(=O)/C(=C/c3ccco3)C(=O)NC2=S)cc1` here?
A: 97.2% (active)
